Reference: PubChem BioAssay AID1159580 (chemical genetic matrix, 2015)
Among all 5,500 compounds or so, about 2,000 (36%) were called active. Roughly 18% stayed inconclusive and do not appear here. Cut-off read from the data, not from the text of the source: active = normalized growth mostly below about 0.91 (no sharp cut-off); inconclusive = no clear call, values can overlap the other calls; inactive = mostly above about 0.92. This is one part of the list.

Assay: chemical genetic growth profiling, strain panel (AID 1159580);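 note: tested at 20 µM; growth read once vehicle control cultures reached saturation at 30 °C; 1 = growth at the plate median or of vehicle wells; lower values mean less growth of the strain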
Details: growth OD

Measured: normalized growth

O=[N+]([O-])c1cc([As](=O)(O)O)ccc1O
active: S. cerevisiae deletion strains, locus YKL085W, strain MDH1 (second series), hits give low values 0.484 | S. cerevisiae deletion strains, locus YKL085W, strain MDH1, hits give low values 0.484 | S. cerevisiae deletion strains, locus YKR001C, strain vps1, hits give low values 0.232 | S. cerevisiae deletion strains, locus YLR102C, strain apc9, hits give low values 0.243 | S. cerevisiae deletion strains, locus YLR268W, strain sec22, hits give low values 0.12 | S. cerevisiae deletion strains, locus YLR371W, strain rom2, hits give low values 0.152 | S. cerevisiae deletion strains, locus YLR418C, strain cdc73, hits give low values 0.146 | S. cerevisiae deletion strains, locus YML124C, strain tub3, hits give low values 0.329 | S. cerevisiae deletion strains, locus YMR078C, strain ctf18, hits give low values 0.548 | S. cerevisiae deletion strains, locus YMR223W, strain ubp8, hits give low values 0.129 | S. cerevisiae deletion strains, locus YNL271C, strain bni1, hits give low values 0.532 | S. cerevisiae deletion strains, locus YNL298W, strain CLA4, hits give low values 0.877 | S. cerevisiae deletion strains, locus YNL307C, strain MCK1, hits give low values 0.0701 | S. cerevisiae deletion strains, locus YOR136W, strain idh2, hits give low values 0.147 | S. cerevisiae deletion strains, locus YOR184W, strain ser1, hits give low values 0.0809 | S. cerevisiae deletion strains, locus YOR316C, strain cot1, hits give low values 0.171 | S. cerevisiae deletion strains, locus YPR119W, strain clb2, hits give low values 0.288 | S. cerevisiae deletion strains, locus YPR163C, strain tif3, hits give low values 0.0934 | S. cerevisiae deletion strains, locus YPR167C, strain met16, hits give low values 0.152 | S. cerevisiae deletion strains, strain wtn01, hits give low values 0.0828
inactive: S. cerevisiae deletion strains, locus YJR075W, strain HOC1, hits give low values 1 | S. cerevisiae deletion strains, locus YKL009W, strain mrt4, hits give low values 0.986 | S. cerevisiae deletion strains, locus YKL068W, hits give low values 0.96 | S. cerevisiae deletion strains, locus YKL160W, strain elf1, hits give low values 0.959 | S. cerevisiae deletion strains, locus YKL190W, strain CNB1, hits give low values 0.983 | S. cerevisiae deletion strains, locus YKR091W, strain srl3, hits give low values 0.975 | S. cerevisiae deletion strains, locus YLL001W, strain dnm1, hits give low values 0.936 | S. cerevisiae deletion strains, locus YLL026W, hits give low values 0.97 | S. cerevisiae deletion strains, locus YLL041C, strain sdh2, hits give low values 0.965 | S. cerevisiae deletion strains, locus YLR027C, strain aat2, hits give low values 0.97 | S. cerevisiae deletion strains, locus YLR039C, strain RIC1, hits give low values 1.01 | S. cerevisiae deletion strains, locus YLR058C, strain SHM2, hits give low values 0.998 | S. cerevisiae deletion strains, locus YLR113W, strain HOG1, hits give low values 1.02 | S. cerevisiae deletion strains, locus YLR221C, strain rsa3, hits give low values 1 | S. cerevisiae deletion strains, locus YLR258W, strain gsy2, hits give low values 0.975 | S. cerevisiae deletion strains, locus YLR262C, strain YPT6 (second series), hits give low values 0.948 | S. cerevisiae deletion strains, locus YLR262C, strain YPT6, hits give low values 1.02 | S. cerevisiae deletion strains, locus YLR320W, strain mms22, hits give low values 0.984 | S. cerevisiae deletion strains, locus YLR330W, strain CHS5, hits give low values 0.988 | S. cerevisiae deletion strains, locus YLR342W, strain FKS1 (second series), hits give low values 1.07 | S. cerevisiae deletion strains, locus YLR342W, strain FKS1, hits give low values 0.978 | S. cerevisiae deletion strains, locus YLR357W, strain rsc2, hits give low values 0.92 | S. cerevisiae deletion strains, locus YLR370C, strain arc18, hits give low values 0.957 | S. cerevisiae deletion strains, locus YLR384C, strain iki3, hits give low values 0.938 | S. cerevisiae deletion strains, locus YML016C, strain PPZ1, hits give low values 0.988 | S. cerevisiae deletion strains, locus YML032C, strain rad52, hits give low values 0.929 | S. cerevisiae deletion strains, locus YML120C, strain ndi1, hits give low values 0.969 | S. cerevisiae deletion strains, locus YMR058W, strain fet3, hits give low values 0.977 | S. cerevisiae deletion strains, locus YMR125W, strain sto1, hits give low values 0.943 | S. cerevisiae deletion strains, locus YMR129W, hits give low values 0.981 | S. cerevisiae deletion strains, locus YMR205C, strain PFK2, hits give low values 0.983 | S. cerevisiae deletion strains, locus YMR231W, strain pep5, hits give low values 0.951 | S. cerevisiae deletion strains, locus YMR263W, strain SAP30, hits give low values 0.99 | S. cerevisiae deletion strains, locus YMR307W, strain GAS1, hits give low values 1.05 | S. cerevisiae deletion strains, locus YNL067W, strain RPL9B, hits give low values 0.991 | S. cerevisiae deletion strains, locus YNL071W, strain lat1, hits give low values 0.973 | S. cerevisiae deletion strains, locus YNL128W, strain TEP1, hits give low values 0.976 | S. cerevisiae deletion strains, locus YNL153C, strain GIM3, hits give low values 0.958 | S. cerevisiae deletion strains, locus YNL183C, strain NPR1, hits give low values 0.971 | S. cerevisiae deletion strains, locus YNL209W, strain ssb2, hits give low values 0.974 | S. cerevisiae deletion strains, locus YNL233W, strain BNI4, hits give low values 1.01 | S. cerevisiae deletion strains, locus YNL248C, strain rpa49, hits give low values 0.918 | S. cerevisiae deletion strains, locus YNL250W, strain rad50, hits give low values 0.93 | S. cerevisiae deletion strains, locus YNL322C, strain KRE1 (second series), hits give low values 0.974 | S. cerevisiae deletion strains, locus YNL322C, strain KRE1, hits give low values 0.991 | S. cerevisiae deletion strains, locus YNR049C, strain mso1, hits give low values 0.945 | S. cerevisiae deletion strains, locus YNR052C, strain pop2, hits give low values 1.03 | S. cerevisiae deletion strains, locus YOL006C, strain TOP1, hits give low values 1.06 | S. cerevisiae deletion strains, locus YOL012C, strain htz1 0.214 | S. cerevisiae deletion strains, locus YOL147C, strain pex11, hits give low values 0.987 | S. cerevisiae deletion strains, locus YOR001W, strain rrp6, hits give low values 0.965 | S. cerevisiae deletion strains, locus YOR061W, strain CKA2, hits give low values 0.991 | S. cerevisiae deletion strains, locus YOR069W, strain VPS5, hits give low values 0.989 | S. cerevisiae deletion strains, locus YOR070C, strain gyp1, hits give low values 0.965 | S. cerevisiae deletion strains, locus YOR080W, strain dia2, hits give low values 0.961 | S. cerevisiae deletion strains, locus YOR083W, strain WHI5, hits give low values 0.975 | S. cerevisiae deletion strains, locus YOR106W, strain vam3, hits give low values 0.96 | S. cerevisiae deletion strains, locus YOR144C, strain elg1, hits give low values 0.996 | S. cerevisiae deletion strains, locus YOR231W, strain MKK1, hits give low values 1.03 | S. cerevisiae deletion strains, locus YOR265W, strain rbl2, hits give low values 0.968 | S. cerevisiae deletion strains, locus YOR270C, strain vph1, hits give low values 0.952 | S. cerevisiae deletion strains, locus YOR290C, strain snf2, hits give low values 0.993 | S. cerevisiae deletion strains, locus YPL051W, strain arl3, hits give low values 0.967 | S. cerevisiae deletion strains, locus YPL055C, strain LGE1, hits give low values 0.946 | S. cerevisiae deletion strains, locus YPL078C, strain atp4, hits give low values 0.951 | S. cerevisiae deletion strains, locus YPL106C, strain sse1, hits give low values 0.982 | S. cerevisiae deletion strains, locus YPL240C, strain hsp82, hits give low values 0.949 | S. cerevisiae deletion strains, locus YPL241C, strain CIN2, hits give low values 0.995 | S. cerevisiae deletion strains, locus YPL256C, strain CLN2, hits give low values 1.08 | S. cerevisiae deletion strains, locus YPR141C, strain kar3, hits give low values 1 | S. cerevisiae strains, strain wild type, hits give low values 0.997
